Of roughly 8,800 targets only a part is listed; those with a hit were picked by preference. About 0.5% of all pairs of compound and target were hits. Unmarked numbers belong to inactive results.
Experiments:
Experiment in all cases: log2 fold change, soluble protein after heating vs DMSO (PISA); higher = thermal stabilisation; K562 lysate, 10 uM; active = over 0.2 and 3.5 SD of the protein, either way, in both replicates (recomputed)
vemurafenib = compound: CCCS(=O)(=O)Nc1ccc(F)c(C(=O)c2c[nH]c3ncc(-c4ccc(Cl)cc4)cc23)c1F [vemurafenib]
How it was run: (§1)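 Dounce homogenisation of K562 pellets in PBS pH 7.4 with 1 mM MgCl2 produced a crude extract, used at 1 mg/mL protein. Exposure to 10 μM compound lasted 30 min, and aliquots were then heated for 3 min across 48°C-58°C, pooled and brought to 0.5% NP-40 at 4°C. The supernatant after 21,000xg for 90 min was quantified by TMTpro 16plex LC-MS/MS with channel sums equalised. Duplicate values are given as log-two fold change in thermal stability relative to solvent controls.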

[1] = compound: CCCS(=O)(=O)Nc1ccc(F)c(C(=O)c2c[nH]c3ncc(Cl)cc23)c1F
How it was run: as §1

barasertib = compound: CCN(CCCOc1ccc2c(Nc3cc(CC(=O)Nc4cccc(F)c4)[nH]n3)ncnc2c1)CCOP(=O)(O)O [barasertib]
How it was run: as §1

[2] = compound: CC[C@@H]1C(=O)N(C)c2cnc(Nc3ccc(C(=O)NC4CCN(C)CC4)cc3OC)nc2N1C1CCCC1
How it was run: as §1

volasertib = compound: CC[C@@H]1C(=O)N(C)c2cnc(Nc3ccc(C(=O)N[C@H]4CC[C@H](N5CCN(CC6CC6)CC5)CC4)cc3OC)nc2N1C(C)C [volasertib]
How it was run: as §1

[3] = compound: CCn1c(C(=O)N(C2CC2)C2CC2)cc2c3c(ncn3C)c(Nc3cc(C)n(C)n3)nc21
How it was run: as §1

[4] = compound: CCn1cc(-c2ccnc3[nH]c(-c4cccc(CN(C)C)c4)cc23)c(-c2ccc(NC(=O)N(C)C)cc2)n1
How it was run: as §1

[5] = compound: CN1CCC(CNc2ccc3ncc(-c4cccc(OC(F)(F)F)c4)n3n2)CC1
How it was run: as §1

saracatinib = compound: CN1CCN(CCOc2cc(OC3CCOCC3)c3c(Nc4c(Cl)ccc5c4OCO5)ncnc3c2)CC1 [saracatinib]
How it was run: as §1

sotrastaurin = compound: CN1CCN(c2nc(C3=C(c4c[nH]c5ccccc45)C(=O)NC3=O)c3ccccc3n2)CC1 [sotrastaurin]
How it was run: as §1

alvocidib = compound: CN1CC[C@H](c2c(O)cc(O)c3c(=O)cc(-c4ccccc4Cl)oc23)[C@H](O)C1 [alvocidib]
How it was run: as §1

Tubastatin A = compound: CN1CCc2c(c3ccccc3n2Cc2ccc(C(=O)NO)cc2)C1 [Tubastatin A]
How it was run: as §1

[6] = compound: CNC(=O)C1=CC=CC=C1NC2=NC(=NC=C2Cl)NC3=C(C=C(C=C3)N4CCOCC4)OC
How it was run: as §1

defactinib = compound: CNC(=O)c1ccc(Nc2ncc(C(F)(F)F)c(NCc3nccnc3N(C)S(C)(=O)=O)n2)cc1 [defactinib]
How it was run: as §1

[7] = compound: CNc1nc(-c2ccc3c(N)n[nH]c3c2)cc(N2C[C@@H](C(=O)NC3CCCCC3)CC[C@H]2C)n1
How it was run: as §1

encorafenib = compound: COC(=O)N[C@@H](C)CNc1nccc(-c2cn(C(C)C)nc2-c2cc(Cl)cc(NS(C)(=O)=O)c2F)n1 [encorafenib]
How it was run: as §1

[8] = compound: COC(=O)[C@H](CCSC)NC(=O)C1=C(C=C(C=C1)NC[C@H](CS)N)C2=CC=CC=C2
How it was run: as §1

alisertib = compound: COc1cc(Nc2ncc3c(n2)-c2ccc(Cl)cc2C(c2c(F)cccc2OC)=NC3)ccc1C(=O)O [alisertib]
How it was run: as §1

[9] = compound: COc1cc2nc(-c3cc(F)ccc3O)nc(N[C@@H]3CNC[C@H]3C(C)(C)O)c2cc1OC
How it was run: as §1

gefitinib = compound: COc1cc2ncnc(Nc3ccc(F)c(Cl)c3)c2cc1OCCCN1CCOCC1 [gefitinib]
How it was run: as §1

UniProt Q4ADV7, sequence (Q4ADV7 whole entry, looked up): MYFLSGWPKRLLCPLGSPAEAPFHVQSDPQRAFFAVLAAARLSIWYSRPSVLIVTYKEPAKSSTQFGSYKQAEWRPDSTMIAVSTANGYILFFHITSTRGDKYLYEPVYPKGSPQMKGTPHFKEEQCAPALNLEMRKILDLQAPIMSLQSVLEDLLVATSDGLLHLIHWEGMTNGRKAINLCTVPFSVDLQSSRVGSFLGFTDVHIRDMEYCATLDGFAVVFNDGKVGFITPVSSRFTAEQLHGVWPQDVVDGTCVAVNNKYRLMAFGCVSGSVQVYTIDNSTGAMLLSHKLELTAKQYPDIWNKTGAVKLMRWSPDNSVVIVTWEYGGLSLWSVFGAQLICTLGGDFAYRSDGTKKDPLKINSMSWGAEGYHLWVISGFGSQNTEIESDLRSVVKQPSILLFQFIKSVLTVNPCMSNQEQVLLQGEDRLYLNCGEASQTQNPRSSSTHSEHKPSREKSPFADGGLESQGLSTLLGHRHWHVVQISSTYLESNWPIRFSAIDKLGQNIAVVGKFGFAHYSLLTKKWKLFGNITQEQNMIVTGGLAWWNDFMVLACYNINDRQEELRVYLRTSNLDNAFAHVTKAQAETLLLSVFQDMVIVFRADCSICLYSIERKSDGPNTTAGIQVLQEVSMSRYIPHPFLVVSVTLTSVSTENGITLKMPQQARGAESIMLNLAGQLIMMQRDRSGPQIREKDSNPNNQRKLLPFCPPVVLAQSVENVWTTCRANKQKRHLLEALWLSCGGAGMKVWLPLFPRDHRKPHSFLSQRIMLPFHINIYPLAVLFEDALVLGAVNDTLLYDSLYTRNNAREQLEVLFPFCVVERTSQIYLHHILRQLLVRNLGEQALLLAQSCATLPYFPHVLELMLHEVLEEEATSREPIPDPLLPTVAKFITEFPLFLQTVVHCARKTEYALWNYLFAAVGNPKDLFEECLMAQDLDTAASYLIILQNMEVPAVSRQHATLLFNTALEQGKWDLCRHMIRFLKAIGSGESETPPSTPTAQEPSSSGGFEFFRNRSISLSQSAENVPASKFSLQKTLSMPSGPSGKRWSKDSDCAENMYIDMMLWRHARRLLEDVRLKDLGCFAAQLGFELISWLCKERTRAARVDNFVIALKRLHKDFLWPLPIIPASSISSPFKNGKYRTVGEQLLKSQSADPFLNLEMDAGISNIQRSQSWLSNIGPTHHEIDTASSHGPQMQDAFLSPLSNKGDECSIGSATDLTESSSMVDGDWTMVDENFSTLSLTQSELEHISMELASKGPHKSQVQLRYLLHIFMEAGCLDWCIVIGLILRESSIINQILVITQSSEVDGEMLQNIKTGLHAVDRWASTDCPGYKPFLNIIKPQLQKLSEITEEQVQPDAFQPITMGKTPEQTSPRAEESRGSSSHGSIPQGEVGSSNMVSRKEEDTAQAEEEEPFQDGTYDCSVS
UniProt Q7L523, sequence (Q7L523 whole entry, looked up): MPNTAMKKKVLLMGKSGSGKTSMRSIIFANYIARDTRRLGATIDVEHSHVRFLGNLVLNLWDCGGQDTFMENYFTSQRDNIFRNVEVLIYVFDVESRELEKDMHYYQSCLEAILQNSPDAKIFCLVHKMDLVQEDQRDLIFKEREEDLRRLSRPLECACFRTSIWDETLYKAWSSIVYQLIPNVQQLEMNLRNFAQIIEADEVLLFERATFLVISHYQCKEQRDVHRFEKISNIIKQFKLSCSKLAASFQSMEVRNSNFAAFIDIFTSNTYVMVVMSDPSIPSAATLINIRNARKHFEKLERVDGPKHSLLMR
UniProt O43502, sequence (O43502 whole entry, looked up): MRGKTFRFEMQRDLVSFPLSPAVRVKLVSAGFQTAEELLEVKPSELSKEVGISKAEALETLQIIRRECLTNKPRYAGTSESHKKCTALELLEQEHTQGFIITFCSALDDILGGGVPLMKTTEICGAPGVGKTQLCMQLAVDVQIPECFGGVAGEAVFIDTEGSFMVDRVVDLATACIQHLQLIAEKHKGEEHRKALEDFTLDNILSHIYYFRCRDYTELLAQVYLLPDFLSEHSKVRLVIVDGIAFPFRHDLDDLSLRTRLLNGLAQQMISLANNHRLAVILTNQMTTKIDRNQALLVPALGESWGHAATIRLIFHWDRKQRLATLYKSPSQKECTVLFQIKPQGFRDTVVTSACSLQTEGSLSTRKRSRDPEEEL
UniProt Q86X10, sequence (Q86X10 whole entry, looked up): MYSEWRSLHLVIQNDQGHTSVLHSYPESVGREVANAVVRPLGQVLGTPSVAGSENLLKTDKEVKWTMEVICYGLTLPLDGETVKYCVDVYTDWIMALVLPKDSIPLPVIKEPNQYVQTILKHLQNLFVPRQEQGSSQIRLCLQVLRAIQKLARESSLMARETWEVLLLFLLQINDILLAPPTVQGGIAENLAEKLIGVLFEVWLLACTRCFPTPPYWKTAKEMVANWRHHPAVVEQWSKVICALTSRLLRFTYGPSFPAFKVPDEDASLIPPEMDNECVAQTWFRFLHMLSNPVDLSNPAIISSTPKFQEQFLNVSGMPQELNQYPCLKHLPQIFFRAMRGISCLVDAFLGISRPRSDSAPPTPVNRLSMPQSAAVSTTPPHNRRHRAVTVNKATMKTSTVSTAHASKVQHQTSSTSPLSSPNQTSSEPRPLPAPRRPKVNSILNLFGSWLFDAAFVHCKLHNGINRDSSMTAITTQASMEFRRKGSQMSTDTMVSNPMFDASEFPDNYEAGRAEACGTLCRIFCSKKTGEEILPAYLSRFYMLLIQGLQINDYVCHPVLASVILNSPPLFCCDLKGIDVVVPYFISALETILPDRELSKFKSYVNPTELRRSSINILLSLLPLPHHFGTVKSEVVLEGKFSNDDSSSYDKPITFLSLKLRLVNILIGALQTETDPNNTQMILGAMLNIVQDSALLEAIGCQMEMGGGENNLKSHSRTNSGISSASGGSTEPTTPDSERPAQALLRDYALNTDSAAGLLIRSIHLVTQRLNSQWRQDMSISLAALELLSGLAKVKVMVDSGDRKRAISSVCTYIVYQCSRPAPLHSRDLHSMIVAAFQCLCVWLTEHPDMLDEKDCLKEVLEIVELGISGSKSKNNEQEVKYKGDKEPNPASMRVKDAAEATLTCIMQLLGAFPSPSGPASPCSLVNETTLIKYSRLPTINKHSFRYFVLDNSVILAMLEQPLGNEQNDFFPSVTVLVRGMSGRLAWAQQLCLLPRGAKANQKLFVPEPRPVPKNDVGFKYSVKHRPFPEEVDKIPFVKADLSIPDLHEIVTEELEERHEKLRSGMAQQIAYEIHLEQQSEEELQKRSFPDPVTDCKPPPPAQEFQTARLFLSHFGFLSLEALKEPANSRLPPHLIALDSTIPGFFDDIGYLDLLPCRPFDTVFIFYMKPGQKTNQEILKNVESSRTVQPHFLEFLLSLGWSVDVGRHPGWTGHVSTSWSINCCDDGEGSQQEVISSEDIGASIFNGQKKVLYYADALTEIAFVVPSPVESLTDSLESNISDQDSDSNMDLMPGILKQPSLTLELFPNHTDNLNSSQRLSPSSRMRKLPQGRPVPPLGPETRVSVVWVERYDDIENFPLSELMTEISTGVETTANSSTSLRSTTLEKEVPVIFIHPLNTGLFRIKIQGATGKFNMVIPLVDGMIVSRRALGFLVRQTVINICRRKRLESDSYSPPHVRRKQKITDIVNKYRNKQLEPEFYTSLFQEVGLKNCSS
UniProt O43819, sequence (O43819 whole entry, looked up): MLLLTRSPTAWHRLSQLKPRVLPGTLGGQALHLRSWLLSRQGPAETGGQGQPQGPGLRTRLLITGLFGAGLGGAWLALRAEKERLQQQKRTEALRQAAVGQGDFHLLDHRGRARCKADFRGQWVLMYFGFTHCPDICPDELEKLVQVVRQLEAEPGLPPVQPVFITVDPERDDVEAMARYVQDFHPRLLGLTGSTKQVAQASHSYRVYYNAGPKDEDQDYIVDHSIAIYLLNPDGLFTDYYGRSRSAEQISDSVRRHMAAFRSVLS
UniProt Q9H0U4, sequence (Q9H0U4 whole entry, looked up): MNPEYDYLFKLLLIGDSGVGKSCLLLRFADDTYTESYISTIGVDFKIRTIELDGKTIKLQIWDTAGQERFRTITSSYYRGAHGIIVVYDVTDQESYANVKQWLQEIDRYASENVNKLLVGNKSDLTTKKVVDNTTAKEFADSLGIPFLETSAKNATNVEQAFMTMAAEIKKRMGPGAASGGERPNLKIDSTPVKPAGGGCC
UniProt P38159, sequence (P38159 whole entry, looked up): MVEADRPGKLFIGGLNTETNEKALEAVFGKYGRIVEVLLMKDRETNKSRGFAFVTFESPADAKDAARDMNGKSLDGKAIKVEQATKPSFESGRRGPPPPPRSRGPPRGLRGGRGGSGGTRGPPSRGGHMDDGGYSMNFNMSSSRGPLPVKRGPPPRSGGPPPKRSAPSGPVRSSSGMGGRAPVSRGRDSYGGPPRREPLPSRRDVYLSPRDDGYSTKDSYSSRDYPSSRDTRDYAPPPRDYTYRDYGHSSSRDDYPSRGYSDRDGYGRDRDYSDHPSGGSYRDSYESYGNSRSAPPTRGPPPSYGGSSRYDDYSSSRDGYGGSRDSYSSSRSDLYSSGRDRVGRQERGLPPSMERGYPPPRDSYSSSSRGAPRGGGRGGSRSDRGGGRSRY
UniProt P61224, sequence (P61224 whole entry, looked up): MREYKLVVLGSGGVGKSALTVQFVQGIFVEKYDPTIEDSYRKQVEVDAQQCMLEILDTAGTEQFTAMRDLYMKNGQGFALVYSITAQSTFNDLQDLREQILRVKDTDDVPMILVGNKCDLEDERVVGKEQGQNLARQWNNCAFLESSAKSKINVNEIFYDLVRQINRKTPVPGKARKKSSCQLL
UniProt P60059, sequence (P60059 whole entry, looked up): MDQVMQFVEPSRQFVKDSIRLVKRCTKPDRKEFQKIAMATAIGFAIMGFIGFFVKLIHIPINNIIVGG

Row | Target | log2 fold change (vemurafenib) | log2 fold change [1] | log2 fold change (barasertib) | log2 fold change [2] | log2 fold change (volasertib) | log2 fold change [3] | log2 fold change [4] | log2 fold change [5] | log2 fold change (saracatinib) | log2 fold change (sotrastaurin) | log2 fold change (alvocidib) | log2 fold change (Tubastatin A) | log2 fold change [6] | log2 fold change (defactinib) | log2 fold change [7] | log2 fold change (encorafenib) | log2 fold change [8] | log2 fold change (alisertib) | log2 fold change [9] | log2 fold change (gefitinib)
1 | RAP1B (UniProt P61224) | 0.006 | 0.008 | 0.054 | 0.061 | 0.018 | -0.037 | 0.372 (active) | -0.035 | 0.002 | 0.005 | 0.039 | 0.05 | 0.005 | 0.02 | 0.025 | 0.011 | -0.034 | 0.015 | 0.057 | -0.054
2 | RAD51C (UniProt O43502) | -0.067 | -0.01 | -0.011 | -0.017 | 0.046 | -0.038 | -0.027 | 0.027 | 0.01 | 0.027 | 0.061 | -0.081 | 0.002 | 0.035 | 0.072 | -0.058 | 0.004 | -0.005 | 0.047 | -0.016
3 | RPL36AL (UniProt Q969Q0) | -0.039 | 0.012 | -0.009 | -0.04 | -0.013 | 0.076 | -0.076 | -0.004 | -0.091 | -0.032 | 0.055 | -0.056 | 0.023 | 0.026 | -0.243 (active) | 0.03 | -0.08 | -0.057 | -0.029 | -0.07
4 | RALGAPA1 isoform 6 (UniProt Q6GYQ0) | -0.008 | 0.017 | 0.196 | 0.02 | -0.03 | -0.007 | -0.377 (active) | 0.074 | 0.049 | 0.03 | -0.102 | 0.033 | 0.007 | 0.069 | 0.003 | 0.016 | 0.094 | -0.029 | 0.047 | 0.056
5 | RBMX (UniProt P38159) | -0.058 | 0.013 | -0.026 | -0.012 | -0.02 | 0.067 | -0.007 | 0.009 | -0.031 | -0.014 | -0.003 | -0.03 | -0.042 | 0.023 | -0.022 | 0.021 | -0.068 | 0.002 | 0.013 | 0.023
6 | RNF123 (UniProt Q5XPI4) | 0.034 | 0.003 | 0.019 | -0.009 | -0.048 | 0.035 | -0.045 | 0.004 | -0.006 | 0.03 | 0.011 | -0.047 | -0.002 | -0.027 | 0.017 | 0.044 | -0.062 | -0.004 | 0.017 | 0.011
7 | SCO2 (UniProt O43819) | -0.064 | 0.054 | 0.019 | -0.075 | -0.028 | -0.087 | -0.235 | 0.076 | -0.046 | 0.003 | -0.009 | 0.039 | 0.073 | 0.008 | -0.007 | 0.027 | -0.607 (active) | -0.115 | 0.046 | 0.114
8 | REXO4 (UniProt Q9GZR2) | -0.018 | 0.007 | 0.088 | 0.013 | -0.034 | 0 | 0.452 (active) | -0.184 | -0.002 | 0.013 | 0.089 | -0.108 | 0.026 | 0.013 | 0.032 | -0.007 | 0.08 | -0.008 | 0.024 | -0.029
9 | RPS26P11 (UniProt Q5JNZ5) | 0.012 | -0.01 | -0.03 | 0.041 | 0.017 | 0.02 | -0.688 (active) | 0.224 | 0.009 | 0.05 | -0.216 | 0.038 | -0.064 | 0.011 | 0.02 | 0.007 | 0.006 | -0.006 | -0.032 | -0.056
10 | RAB1B (UniProt Q9H0U4) | -0.003 | 0.012 | 0.073 | 0.019 | 0.006 | -0.016 | -0.444 (active) | 0.171 | 0.021 | 0.017 | -0.146 | 0.007 | -0.016 | -0.037 | 0.01 | 0.065 | -0.058 | 0.047 | 0.003 | 0.064
11 | RANBP6 (UniProt O60518) | 0.008 | 0.025 | 0.013 | -0.016 | 0.013 | 0.068 | -0.045 | 0.06 | -0.038 | 0.002 | -0.033 | -0.07 | 0.008 | 0.047 | 0.014 | -0.027 | 0.057 | 0.063 | 0.046 | 0.008
12 | SEC61G (UniProt P60059) | 0.015 | -0.079 | 0.175 | 0.159 | 0.033 | -0.067 | -0.118 | 0.405 | -0.276 | -0.184 | -0.107 | 0.063 | 0.09 | 0.045 | 0.137 | -0.02 | 0.067 | 0.053 | 0.009 | 0.036
13 | RRAGA (UniProt Q7L523) | 0.111 | 0.092 | -0.004 | 0.014 | 0.042 | 0.139 | -0.011 | 0.051 | 0.081 | -0.014 | -0.122 | -0.687 (active) | -0.053 | -0.044 | -0.045 | -0.032 | -0.022 | -0.161 | 0.017 | 0.04
14 | RIC1 (UniProt Q4ADV7) | -0.055 | 0.021 | -0.013 | 0.029 | 0.009 | 0.017 | -0.29 | 0.004 | -0.012 | -0.008 | 0.014 | -0.051 | 0.029 | -0.12 | 0.02 | 0.037 | -0.13 | 0.017 | -0.073 | 0.024
15 | RALGAPB (UniProt Q86X10) | 0.044 | 0.016 | 0.103 | -0.008 | -0.023 | -0.013 | -0.09 | 0.07 | 0.017 | 0.032 | 0.02 | -0.056 | -0.069 | 0.026 | 0.012 | 0.044 | 0.015 | 0 | 0.032 | -0.007
16 | RPL37A (UniProt P61513) | 0.003 | -0.002 | -0.013 | -0.01 | -0.015 | -0.044 | 0.371 (active) | -0.158 | -0.035 | -0.138 | 0.159 | 0.024 | 0.022 | -0.045 | 0.161 | 0.004 | 0.021 | -0.006 | 0.004 | -0.064
